Records with an inconclusive call do not appear. Active and inactive are the calls of the source. Rule for the calls: active = hit-call score of the fitted dose curve at least 0.9, where 1 is the maximum; inconclusive = response in the unintended direction; inactive = score below 0.9.
Each compound was assayed against rat SKCa (Non-Selective), Kcnn1 (gene 54261) (UniProt P70606) (assay: ERF_FR_IC_rKCNN1: Eurofins (ERF) Potassium Ion Channel [125I] Apamin Binding LeadHunter Assay for rat SKCa (Non-Selective)).
Sequence of rat SKCa (Non-Selective), Kcnn1 (gene 54261) (P70606 whole entry, looked up): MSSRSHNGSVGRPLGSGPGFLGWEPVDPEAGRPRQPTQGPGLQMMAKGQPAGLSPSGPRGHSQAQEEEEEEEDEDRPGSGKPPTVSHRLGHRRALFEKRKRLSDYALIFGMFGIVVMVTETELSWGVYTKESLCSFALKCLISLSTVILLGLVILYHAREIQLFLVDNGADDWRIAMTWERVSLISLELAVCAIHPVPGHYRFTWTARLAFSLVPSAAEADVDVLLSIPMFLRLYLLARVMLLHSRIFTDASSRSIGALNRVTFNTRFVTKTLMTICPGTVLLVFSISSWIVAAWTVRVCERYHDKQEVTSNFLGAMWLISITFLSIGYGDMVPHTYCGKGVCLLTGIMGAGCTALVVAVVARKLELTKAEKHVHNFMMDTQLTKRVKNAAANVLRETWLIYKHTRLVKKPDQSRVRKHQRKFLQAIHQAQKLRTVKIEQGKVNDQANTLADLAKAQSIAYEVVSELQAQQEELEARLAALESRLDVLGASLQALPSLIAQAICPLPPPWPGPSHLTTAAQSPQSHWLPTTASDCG
Description: ERF_FR_IC_rKCNN1 is a biochemical, single-readout assay that uses extracted gene-proteins in a cell-free assay. Measurements were taken 1 hour after chemical dosing in a 96-well plate. See SKCa (Non-Selective) Rat Potassium Ion Channel [125I] Apamin Binding Assay, Cerep.ERF_FR_IC_rKCNN1 is an assay component calculated from the ERF_FR_IC_rKCNN1 assay. It is designed to measure radioligand binding using a type of binding reporter as detected by scintillation counting with radiometry technology.Data from the assay component ERF_FR_IC_rKCNN1 was analyzed at the assay endpoint, ERF_FR_IC_rKCNN1, in the positive analysis fitting direction relative to DMSO as the negative control and baseline of activity. Using a type of binding reporter, loss-of-signal activity can be used to understand changes in binding as they relate to gene Kcnn1. To generalize the intended target to other relatable targets, this assay endpoint is annotated to the ion channel intended target family, where the subfamily is voltage gated (Potassium).
This assay measures binding of [125I]apamin to small conductance calcium-activated potassium channel sites [SKCa]. […] Membranes are filtered and washed 3 times and the filters are counted to determine [125I]apamin specifically bound. […]

Compound	outcome
CCCCC[C@H](O)CC(=O)CCc1ccc(O)c(OC)c1	inactive

From PubChem BioAssay AID2284174 (EPA ToxCast)
